From PubChem BioAssay (EPA / NIEHS)
Calls of active or inactive are those of the source. The calls were made as follows: active = hit-call score of the fitted dose curve at least 0.9, where 1 is the maximum; inactive = score below 0.9.

Legend:
[1] = biological target: Transcription factor E2F1 (Homo sapiens) (UniProt Q01094); assay: ATG_E2F_CIS: Attagene CIS-FACTORIAL HepG2 Assay for human E2F Transcription Factor 1 (AID 2282935); conditions: HepG2 Attagene cis-reporter, E2F reporter RNA transcripts; actives raise or lower the signal
In short: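 Liver-derived HepG2 cells expressing transfected promoter-driven reporter units received test chemical for 24 hours. Signal gains or losses were fitted bidirectionally against DMSO.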

[2] = ATG_E_Box_CIS: Attagene CIS-FACTORIAL HepG2 Assay for human Enhancer Box (E-box) (AID 2282936); conditions: HepG2 E-box cis-reporter transcription, actives raise or lower the signal
In short: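 In this cell-based setup, HepG2 cells bearing transfected promoter-driven reporter units were exposed to chemicals for 24 h; reporter transcripts were amplified, 6-FAM-labelled, cut with HpaI and sized by capillary electrophoresis.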

[3] = ATG_M_61_CIS: Attagene CIS-FACTORIAL HepG2 Assay for M61 Transcription Factor (Internal Marker) (AID 2282937); conditions: HepG2 Attagene CIS-FACTORIAL M61 internal marker reporter; actives raise or lower the signal
In short: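 Cells were transfected with reporter units under cis-regulatory promoters, treated with chemicals for 24 h, then lysed for RNA. Reporter transcripts were quantified by RT-PCR and capillary electrophoresis, and activity was fitted bidirectionally against DMSO.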

[4] = ATG_EGR_CIS: Attagene CIS-FACTORIAL HepG2 Assay for human Early Growth Response 1 (EGR1) (AID 2282938); conditions: HepG2 Attagene CIS-FACTORIAL EGR reporter mRNA; actives raise or lower the signal
In short: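 Endogenous TF activity in HepG2 liver cells was gauged through cis-promoter reporter constructs transiently transfected. After 24 h dosing, reporter mRNA was quantified by RT-PCR and capillary electrophoresis, and curves fitted in both directions versus DMSO.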

[5] = ATG_M_19_CIS: Attagene CIS-FACTORIAL HepG2 Assay for M19 Transcription Factor (Internal Marker) (AID 2282939); conditions: HepG2 Attagene CIS-FACTORIAL M19 internal marker reporter; actives raise or lower the signal
In short: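 HepG2 cells transiently transfected with cis-regulated multiplexed reporter units, dosed 24 h. Reporter mRNA quantified by RT-PCR and capillary electrophoresis; internal background marker fitted bidirectionally versus DMSO.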

[6] = ATG_ERE_CIS: Attagene CIS-FACTORIAL HepG2 Assay for Estrogen Response Element (ERE) (AID 2282940); conditions: HepG2 ERE cis-reporter, Attagene RNA transcript; actives raise or lower the signal
In short: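 HepG2 cells transiently transfected with multiplexed cis-element reporter units, measuring endogenous transcription factor activity; ERE reporter mRNA quantified after 24 h exposure by RT-PCR, fluorescent labelling, HpaI digestion and capillary electrophoresis. Bidirectional change versus DMSO.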

[7] = ATG_Ets_CIS: Attagene CIS-FACTORIAL HepG2 Assay for human Erythroblast Transformation Specific (ETS) (AID 2282941); conditions: HepG2 ETS cis-reporter transcription, actives raise or lower the signal
In short: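 Bidirectional fit versus DMSO of reporter mRNA signal, detected by RT-PCR and capillary electrophoresis in HepG2 cells transiently transfected with cis-element reporters and dosed 24 h.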

[8] = biological target: Hepatocyte nuclear factor 3-beta (Homo sapiens) (UniProt Q9Y261); assay: ATG_FoxA2_CIS: Attagene CIS-FACTORIAL HepG2 Assay for human Forkhead box A2 (FOXA2) (AID 2282942); conditions: HepG2 cis-reporter transcription factor activity, 24 h; actives raise or lower the signal
In short: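 Endogenous transcription factor activity was read in HepG2 cells carrying transiently transfected cis-promoter reporter units. After 24 h dosing, reporter mRNA was quantified by RT-PCR and capillary electrophoresis, and values fitted bidirectionally versus DMSO.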

[9] = ATG_FoxO_CIS: Attagene CIS-FACTORIAL HepG2 Assay for human Forkhead box O (FoxO) (AID 2282943); conditions: HepG2 Attagene cis-reporter, FoxO element, mRNA; actives raise or lower the signal
In short: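 Transfected HepG2 reporter cells exposed to test chemical for 24 h; reporter RNA measured by reverse transcription, PCR and fluorescent capillary electrophoresis; curves fitted for increases and decreases against DMSO.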

[10] = ATG_GATA_CIS: Attagene CIS-FACTORIAL HepG2 Assay for human GATA Binding Protein (AID 2282944); conditions: HepG2 GATA cis-element reporter, Attagene multiplex mRNA; actives raise or lower the signal
In short: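 HepG2 cells transiently transfected with multiplexed cis-element reporter units measure endogenous GATA activity; after 24 h compound exposure, reporter mRNA quantified by RT-PCR and capillary electrophoresis. Changes fitted in both directions vs DMSO.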

[11] = ATG_GLI_CIS: Attagene CIS-FACTORIAL HepG2 Assay for human Zinc Finger Protein GLI1 (AID 2282945); conditions: HepG2, Attagene cis-factorial reporter mRNA, GLI element; actives raise or lower the signal
In short: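 Transiently transfected HepG2 cells report endogenous transcription factor activity via cis-element-driven reporter units. After 24 h compound exposure, reporter mRNA was measured by RT-PCR with capillary electrophoresis; bidirectional fitting against DMSO baseline.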

[12] = ATG_GRE_CIS: Attagene CIS-FACTORIAL HepG2 Assay for human Glucocorticoid Response Elements (GRE) (AID 2282947); conditions: HepG2 GRE cis-reporter, Attagene multiplex mRNA; actives raise or lower the signal
In short: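 Fluorescence intensity of reporter-specific cDNA fragments, separated by capillary electrophoresis, provides the signal. Constructs carry cis-regulating promoters in transiently transfected HepG2 liver cells; 24 h incubation; fitting is bidirectional against DMSO.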

[13] = ATG_ISRE_CIS: Attagene CIS-FACTORIAL HepG2 Assay for human Interferon Regulatory Factor 1 (IRF1) binding to an Interferon-Stimulated Response Element (ISRE) (AID 2282948); conditions: HepG2 ISRE cis-reporter (Attagene), mRNA transcription readout; actives raise or lower the signal
In short: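 Uses HepG2 liver cells transfected with cis-regulated reporters and measures mRNA 24 h post-dosing through RT-PCR, primer-extension labelling and capillary electrophoresis, with DMSO as negative control.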

[14] = ATG_M_32_CIS: Attagene CIS-FACTORIAL HepG2 Assay for M32 Transcription Factor (Internal Marker) (AID 2282949); conditions: HepG2 Attagene cis-factorial M32 reporter, mRNA; actives raise or lower the signal;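 also: background control marker of the multiplexed CIS panel rather than a real target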
In short: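 HepG2 human liver cells transiently transfected with cis-promoter-driven multiple reporter transcription units, dosed 24 h. Reporter mRNA quantified by RT-PCR, FAM-labelled primer extension, HpaI digest and capillary electrophoresis; bidirectional fit versus DMSO baseline.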

[15] = ATG_M_06_CIS: Attagene CIS-FACTORIAL HepG2 Assay for M06 Transcription Factor (Internal Marker) (AID 2282950); conditions: HepG2 Attagene CIS-FACTORIAL M06 internal marker reporter; actives raise or lower the signal
In short: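 Internal background marker within multiplexed cis-reporter HepG2 system. Cells transiently transfected, dosed 24 h; reporter mRNA measured by RT-PCR, HpaI digestion and capillary electrophoresis. Bidirectional fit relative to DMSO.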

[16] = biological target: Hypoxia-inducible factor 1-alpha (Homo sapiens) (UniProt Q16665); assay: ATG_HIF1a_CIS: Attagene CIS-FACTORIAL HepG2 Assay for human Hypoxia Inducible Factor 1 (HIF1A) (AID 2282951); conditions: HepG2 Attagene cis-factorial HIF1a reporter transcription; actives raise or lower the signal
In short: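 Measures endogenous transcription-factor activity through cis-regulated reporter mRNA in HepG2. Cells dosed 24 h; transcripts quantified by RT-PCR with 6-FAM-labelled products separated by capillary electrophoresis; DMSO serves as negative control.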

[17] = biological target: Hepatocyte nuclear factor 6 (Homo sapiens) (UniProt Q9UBC0); assay: ATG_HNF6_CIS: Attagene CIS-FACTORIAL HepG2 Assay for human Hepatocyte Nuclear Factor 6 (HNF6) (AID 2282952); conditions: HepG2 Attagene cis-factorial HNF6 reporter transcription; actives raise or lower the signal
In short: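 Activity values derive from bidirectional fitting against DMSO of reporter mRNA levels, measured by capillary electrophoresis of labelled RT-PCR products from HepG2 cells exposed 24 h.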

[18] = biological target: Heat shock factor protein 1 (Homo sapiens) (UniProt Q00613); assay: ATG_HSE_CIS: Attagene CIS-FACTORIAL HepG2 Assay for human Heat Shock Transcription Factor 1 (HSE) (AID 2282953); conditions: HepG2 HSE cis-reporter, Attagene RNA transcription; actives raise or lower the signal
In short: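 HepG2 cells transfected with cis-promoter reporter units sensing endogenous transcription factor activity; reporter mRNA quantified 24 h post-dose by RT-PCR and capillary electrophoresis of 6-FAM-labelled products. Bidirectional fitting against DMSO.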

[19] = ATG_MRE_CIS: Attagene CIS-FACTORIAL HepG2 Assay for human Metal Responsive Element (MRE) (AID 2282954); conditions: HepG2 MRE cis-reporter transcription, Attagene multiplex; actives raise or lower the signal
In short: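 Measured here is mRNA induction from an MRE cis-element reporter in HepG2 after 24 h, quantified by fluorescence of labelled RT-PCR products on capillary electrophoresis; gain- and loss-of-signal fits use DMSO as baseline.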

Measured: AC50

Transcription factor E2F1 (Homo sapiens), sequence (Q01094 whole entry, looked up): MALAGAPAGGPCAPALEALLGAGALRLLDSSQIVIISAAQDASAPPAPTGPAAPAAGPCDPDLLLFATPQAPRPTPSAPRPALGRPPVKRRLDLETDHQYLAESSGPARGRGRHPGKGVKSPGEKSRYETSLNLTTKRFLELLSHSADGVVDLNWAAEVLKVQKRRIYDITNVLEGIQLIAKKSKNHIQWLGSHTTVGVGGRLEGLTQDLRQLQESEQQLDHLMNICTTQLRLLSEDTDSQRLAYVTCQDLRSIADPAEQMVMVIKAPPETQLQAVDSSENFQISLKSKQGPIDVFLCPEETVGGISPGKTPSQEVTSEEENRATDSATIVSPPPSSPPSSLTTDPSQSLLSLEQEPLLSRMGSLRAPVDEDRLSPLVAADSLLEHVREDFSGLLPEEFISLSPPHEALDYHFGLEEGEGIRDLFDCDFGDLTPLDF
Hypoxia-inducible factor 1-alpha (Homo sapiens), sequence (Q16665 whole entry, looked up): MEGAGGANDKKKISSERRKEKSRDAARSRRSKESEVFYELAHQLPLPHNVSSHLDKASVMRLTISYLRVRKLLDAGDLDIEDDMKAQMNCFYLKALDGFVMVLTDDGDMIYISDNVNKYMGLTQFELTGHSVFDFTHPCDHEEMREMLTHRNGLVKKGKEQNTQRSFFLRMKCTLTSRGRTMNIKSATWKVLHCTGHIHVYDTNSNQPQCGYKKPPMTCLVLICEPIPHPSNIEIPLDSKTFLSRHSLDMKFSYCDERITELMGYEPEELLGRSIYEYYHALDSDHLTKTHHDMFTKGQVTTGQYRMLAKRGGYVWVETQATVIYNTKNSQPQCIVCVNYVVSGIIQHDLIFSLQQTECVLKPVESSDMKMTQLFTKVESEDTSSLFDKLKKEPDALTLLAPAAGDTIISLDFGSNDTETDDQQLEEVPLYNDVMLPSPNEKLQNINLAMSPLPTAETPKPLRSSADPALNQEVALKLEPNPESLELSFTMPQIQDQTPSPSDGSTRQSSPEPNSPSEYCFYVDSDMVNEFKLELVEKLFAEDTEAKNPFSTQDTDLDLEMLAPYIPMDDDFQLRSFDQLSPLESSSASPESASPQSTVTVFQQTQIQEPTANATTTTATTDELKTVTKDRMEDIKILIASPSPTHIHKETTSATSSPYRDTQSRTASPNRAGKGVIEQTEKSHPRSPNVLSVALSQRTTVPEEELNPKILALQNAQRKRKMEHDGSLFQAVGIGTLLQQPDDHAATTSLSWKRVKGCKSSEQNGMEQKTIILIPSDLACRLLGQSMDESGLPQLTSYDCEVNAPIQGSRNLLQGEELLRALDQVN
Hepatocyte nuclear factor 3-beta (Homo sapiens), sequence (Q9Y261 whole entry, looked up): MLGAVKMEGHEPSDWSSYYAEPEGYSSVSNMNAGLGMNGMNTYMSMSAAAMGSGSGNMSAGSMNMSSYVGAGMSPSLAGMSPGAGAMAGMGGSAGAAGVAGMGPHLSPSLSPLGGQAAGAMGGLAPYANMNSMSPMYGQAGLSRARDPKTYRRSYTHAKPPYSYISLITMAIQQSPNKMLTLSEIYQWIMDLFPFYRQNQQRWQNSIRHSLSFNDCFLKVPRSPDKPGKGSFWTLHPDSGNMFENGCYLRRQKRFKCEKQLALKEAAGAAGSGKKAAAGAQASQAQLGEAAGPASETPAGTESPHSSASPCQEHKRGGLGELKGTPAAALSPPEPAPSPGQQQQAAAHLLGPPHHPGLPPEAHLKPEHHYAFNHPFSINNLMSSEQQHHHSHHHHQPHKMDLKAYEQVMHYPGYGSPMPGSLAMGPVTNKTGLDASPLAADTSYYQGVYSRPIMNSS
Heat shock factor protein 1 (Homo sapiens), sequence (Q00613 whole entry, looked up): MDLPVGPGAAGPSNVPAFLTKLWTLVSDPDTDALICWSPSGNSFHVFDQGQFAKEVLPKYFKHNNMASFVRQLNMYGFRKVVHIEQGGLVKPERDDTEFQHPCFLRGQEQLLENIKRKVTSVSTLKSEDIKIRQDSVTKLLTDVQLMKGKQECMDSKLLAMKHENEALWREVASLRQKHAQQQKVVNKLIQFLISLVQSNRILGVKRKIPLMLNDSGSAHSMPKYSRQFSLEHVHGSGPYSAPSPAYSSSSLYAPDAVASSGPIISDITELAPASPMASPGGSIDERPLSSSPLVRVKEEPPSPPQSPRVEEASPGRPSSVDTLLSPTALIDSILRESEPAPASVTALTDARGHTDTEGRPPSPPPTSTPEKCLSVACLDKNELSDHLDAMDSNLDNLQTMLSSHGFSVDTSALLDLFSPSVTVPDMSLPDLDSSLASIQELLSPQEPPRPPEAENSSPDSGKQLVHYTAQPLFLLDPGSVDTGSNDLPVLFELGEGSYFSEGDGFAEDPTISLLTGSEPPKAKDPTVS
Hepatocyte nuclear factor 6 (Homo sapiens), sequence (Q9UBC0 whole entry, looked up): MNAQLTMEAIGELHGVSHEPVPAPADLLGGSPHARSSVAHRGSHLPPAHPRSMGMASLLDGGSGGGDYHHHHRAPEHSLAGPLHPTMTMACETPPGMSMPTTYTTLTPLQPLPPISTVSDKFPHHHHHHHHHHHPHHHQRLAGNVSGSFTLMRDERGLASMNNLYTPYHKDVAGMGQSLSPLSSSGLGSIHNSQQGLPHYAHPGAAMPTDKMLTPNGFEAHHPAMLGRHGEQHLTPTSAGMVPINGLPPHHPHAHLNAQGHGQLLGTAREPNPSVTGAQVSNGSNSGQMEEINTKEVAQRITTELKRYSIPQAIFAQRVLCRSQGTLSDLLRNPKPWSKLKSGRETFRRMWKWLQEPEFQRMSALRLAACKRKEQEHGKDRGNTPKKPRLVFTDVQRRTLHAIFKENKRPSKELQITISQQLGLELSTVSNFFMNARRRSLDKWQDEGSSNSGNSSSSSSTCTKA

CC1(C)C(C=C(Cl)Cl)C1C(=O)OC(C#N)c1cccc(Oc2ccccc2)c1 (stereo not drawn)
active: [6] 14.6 µM | [19] 14.9 µM
inactive: all other assays above

COC(=O)c1c(C(F)F)nc(C(F)(F)F)c(C2=NCCS2)c1CC(C)C
active: [2] 9.92 µM | [6] 13.8 µM | [10] 88.5 µM | [19] 18.5 µM
not listed: [12]
inactive: all other assays above

O=C(Nc1ccccc1-c1ccc(Cl)cc1)c1cccnc1Cl
inactive: all assays above

COP(=S)(OC)SCn1nnc2ccccc2c1=O
active: [4] 23.7 µM | [19] 17.3 µM
not listed: [12]
inactive: all other assays above

COc1cc(Cl)c(OC)cc1Cl
inactive: all assays above

Nc1cnn(-c2ccccc2)c(=O)c1Cl
inactive: all assays above

CCCC(=NOCC)C1=C(O)CC(CC(C)SCC)CC1=O (stereo not drawn)
inactive: all assays above

Cc1cc(C)nc(Nc2ccccc2)n1
active: [4] 50 µM
not listed: [18]
inactive: all other assays above

N#Cc1c[nH]cc1-c1cccc2c1OC(F)(F)O2
active: [6] 5.84 µM | [7] 29 µM | [19] 8.67 µM
inactive: all other assays above

N#CN=C1SCCN1Cc1ccc(Cl)nc1
inactive: all assays above

O=C1C2CC=CCC2C(=O)N1SC(Cl)(Cl)Cl (stereo not drawn)
not listed: [12]
inactive: all other assays above

CNC(=O)N(C)c1nnc(C(C)(C)C)s1
not listed: [12] | [16]
inactive: all other assays above

CC(C)Nc1nc(Cl)nc(NC(C)C)n1
not listed: [12]
inactive: all other assays above

CCOP(=S)(OCC)Oc1nc(Cl)n(C(C)C)n1
active: [6] 50 µM
inactive: all other assays above

Clc1nc(Cl)nc(Nc2ccccc2Cl)n1
inactive: all assays above
